Screening results: PubChem BioAssay, The Scripps Research Institute Molecular Screening Center
hcDAF-12 act = activators of H. contortus DAF-12 nuclear receptor; HEK293 hcDAF-12 lit1-tk-luc reporter, luminescence; 0% DMSO, 100% Δ7-dafachronic acid; activation, % at 6.8 µM; 370,000 tested, 1.4% active; AID 652067;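 active = activation above the mean of all tested compounds plus 3 SD, cut at about 5.5% in these data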;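 also: 100% = response to 3 µM Δ7-dafachronic acid high control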
DAX1 inh-1 = inhibits human nuclear receptor DAX1; HEK293 Gal4-DAX1 luciferase reporter, luminescence; inhibition, % at 6.75 µM; 340,000 tested, 0.99% active;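 active = inhibition above the mean over all tested compounds plus 3 SD, cut at about 4.2% in these data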;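 also: 0% = DAX1-transfected cells with DMSO and 100% = empty-vector control cells with DMSO; inhibition shows as a rise in luminescence from relieved DAX1 repression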
Target sequence (P51843 207-470 limits assumed): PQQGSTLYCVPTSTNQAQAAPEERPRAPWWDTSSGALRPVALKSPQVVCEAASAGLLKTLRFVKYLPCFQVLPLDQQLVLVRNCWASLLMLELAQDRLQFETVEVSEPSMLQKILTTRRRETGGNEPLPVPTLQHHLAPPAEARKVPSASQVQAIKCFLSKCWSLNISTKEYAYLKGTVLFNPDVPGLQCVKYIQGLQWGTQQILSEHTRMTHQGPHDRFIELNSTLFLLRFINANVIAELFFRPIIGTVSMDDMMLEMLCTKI
hgDAF12 agonist = hgDAF-12 agonism, primary luciferase screen | activation, % at 6.8 µM | 370,000 tested, 1.8% active | HEK293 GAL4-hgDAF12 UAS-luciferase reporter, agonist luminescence; normalized to butyrate control;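 active = activation above a cutoff set at the mean of all screened compounds plus 3 SD, cut at about 10% in these data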;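 also: 0% = DMSO wells and 100% = sodium butyrate wells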
DAX1 inh-2 = blocks DAX1 repression of SF-1 activated StAR promoter | 370,000 tested, 1.1% active | AID 652010 | HEK293T StAR-luciferase reporter, SF-1/DAX-1 repression relief | inhibition, % at 6.8 µM;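 active = inhibition above the mean over all tested compounds plus 3 SD, cut at about 3.6% in these data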;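 also: 0% = DAX-1 cells with DMSO and 100% = cells lacking DAX-1 with DMSO; higher inhibition means more luminescence from relief of DAX-1 repression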
ssDAF-12 act = activators of S. stercoralis DAF-12 nuclear receptor; HEK293 ssDAF-12/GRIP1 lit1-tk-luc reporter, luminescence; % of 3 µM dafachronic acid response; activation, % at 6.8 µM; 370,000 tested, 1% active; AID 652126;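 active = activation above the mean over all tested compounds plus 3 SD, cut at about 0.9% in these data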;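 also: 0% = DMSO-only wells and 100% = 3 µM delta7-dafachronic acid wells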
hgDAF12 ag = confirmation of H. glycines DAF-12 agonists. shares compounds with hgDAF12 agonist. HEK293 GAL4-hgDAF12 luciferase reporter, agonist mode; percent of butyrate response. activation, % at 6.8 µM. 3,300 tested, 80% active;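 active = mean activation over triplicate wells above the hit cutoff derived from the earlier primary screen, cut at about 11% in these data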;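 also: 0% = DMSO low control and 100% = 2 mM sodium butyrate high control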
LXR ag 2 = LXR-beta agonism as DAF-12 counter-screen | shares compounds with hgDAF12 agonist | HEK293 Gal4-LXR luciferase reporter, 24 h | activation, % at 6.8 µM | 3,300 tested, under 10 active;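 active = mean activation of the triplicate above a set limit carried over from the primary screen, none filed active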
* = called active by the depositor; x = not tested or not shown. Shown are actives, neighbours in structure and some others; about 4.1% of the full set was active somewhere.

SMILES	hcDAF-12 act	DAX1 inh-1	hgDAF12 agonist	DAX1 inh-2	ssDAF-12 act	hgDAF12 ag	LXR ag 2
O=C(c1cc(-c2ccccc2O)on1)N1CCCCCC1	3	2	14*	2	1	10	0
O=C(NCc1cccs1)C1CCN(S(=O)(=O)c2ccc([N+](=O)[O-])cc2)CC1	-2	x	-3	-1	-2	x	x
O=C(NCCCN1CCOCC1)c1cc(-c2cccs2)on1	4	3	24*	-1	0	46*	0
C/C(=N\NC(=O)C1CC1)c1ccc(NC(=O)c2ccc(Br)o2)cc1	3	x	8	2	-1	x	x
COc1ccc(NC(=O)N(C)C[C@H]2OCc3cn(nn3)CCCC(=O)N([C@@H](C)CO)C[C@@H]2C)cc1	-1	2	0	0	-1	x	x
CCn1cnc2cc(NC(=O)c3ccc(C)cc3)ccc21	2	1	14*	2	1	11*	0
CN(C)C=Nc1ncc2c([nH]c3ccccc32)c1C#N	-1	0	22*	0	-2	7	0
C=CCn1c(SCC(N)=O)nc2scc(-c3ccc(C)o3)c2c1=O	5.6*	2	20*	3	0	17*	1
NNC(=O)c1ccc2nc(-c3ccc(Br)cc3)cn2c1	3	1	15*	2	-1	18*	1
Cc1ccc(CNC(=O)C2(c3cccs3)CCOCC2)cc1	2	-1	0	0	0	x	x
C[C@H]1CN([C@@H](C)CO)C(=O)CCCn2nncc2CO[C@H]1CN(C)S(=O)(=O)c1ccc2ccccc2c1	0	-1	-3	-1	-1	x	x
Oc1ccccc1C=Nc1ccccc1-c1nc2ccccc2[nH]1	2	3	18*	2	-1	-2	0
O=C(NC1CCN(Cc2ccccc2)CC1)c1ccccc1	0	2	-3	0	-1	x	x
O=C(Nc1ccccc1C(=O)N/N=C/c1ccccc1)c1ccco1	3	-1	4	0	1	x	x
CCCCSc1ncc(C(=O)OCC)c(N)n1	4	3	15*	3.7*	1	11*	1
O=C(O)c1ccc2c(c1)C(=O)N(c1cccc(-c3nc4ccccc4s3)c1)C2=O	0	1	16*	1	-1	3	0
O=C(Nc1ccc(OCC(=O)N2CCOCC2)cc1)Nc1cccc(Cl)c1	-1	-1	4	0	-2	x	x
CC(=NNC(=O)c1ccncc1)c1cccc(Cl)c1	-3	2	0	1	-1	x	x
COCC(C)NC(=O)c1noc2c1CCc1cc(OC)ccc1-2 (centres undefined)	1	2	6	1	-2	x	x
CCc1nn2c(=O)cc(COC(=O)c3cc(Cl)c(OC)c(OC)c3)nc2s1	-1	1	3	0	-1	x	x
C/C(=N\NC(=O)c1nnn(-c2nonc2N)c1CN(C)c1ccccc1)c1cccnc1	5	-1	13*	2	1	0	0
Cc1occc1C(=O)N/N=C/C=C/c1ccccc1	1	4	8	4	0	x	x
O=C(NCCc1c[nH]c2ccccc12)OCc1cn(-c2ccccc2Cl)nn1	-2	x	-4	-1	0	x	x
C=CCNCCCCOc1ccc(OCc2ccccc2)cc1	3	1	15*	3	-1	17*	1
N#CC1=C(N)Oc2c(oc(CO)cc2=O)C1c1ccsc1 (centres undefined)	0	-1	0	0	0	x	x
SMILES	hcDAF-12 act	DAX1 inh-1	hgDAF12 agonist	DAX1 inh-2	ssDAF-12 act	hgDAF12 ag	LXR ag 2
Cc1[nH]c2ccccc2c1Cc1n[nH]c(=S)n1C	1	1	1	-1	-1	x	x
COC(=O)c1cc(C)ccc1/C=C1/Cc2c(C)cc(C)cc2C1=O	-1	0	-1	0	-1	x	x
CCc1c(-c2ccc(OC)cc2)ncn1Cc1cccc(-c2ccccc2)c1	-1	x	-4	-1	-1	x	x
Fc1ccc2cnc(-c3ccsc3)cc2c1	3	x	14*	3	0	7	0
Cc1ccc(C)c(N2CCN(c3cnn(-c4nc5ccccc5s4)c(=O)c3Cl)CC2)c1	5	3	14*	3.7*	0	12*	1
CC(NS(=O)(=O)c1ccc(Br)cc1)C(=O)NCCc1ccccc1 (centres undefined)	0	-1	1	-1	-2	x	x
c1ccc(COc2ccc(OCCCCN3CCCC3)cc2)cc1	4	1	14*	2	-1	14*	1
COc1ccc(N2CCN(c3ccc(NC(=O)/C=C\C(=O)O)cc3)CC2)cc1	-2	-1	-3	-2	-1	x	x
O=C(/C=C/Nc1ccc(Cc2ccc(N/C=C/C(=O)C(F)(F)F)cc2)cc1)C(F)(F)F	5	2	13*	2	0	1	0
O=S(=O)(Nc1cc2nc3ccccc3nc2n1Cc1ccccc1)c1ccc(Cl)cc1	-3	-2	-8	-3	-2	x	x
O=C(c1cc(-c2ccc(Br)cc2)on1)N1CCCC1	4	2	19*	3	1	15*	1
CCSc1nnc(NC(=O)c2ccco2)s1	0	0	4	1	-1	x	x
N/C(=N\OC(=O)/C=C/c1ccccc1)c1ccccc1	2	3	17*	4.3*	1	15*	1
COc1ccc(-n2c(COc3ccccc3)nnc2SCC(=O)Nc2ccccc2-c2ccccc2)cc1	-3	x	-1	-1	-2	x	x
O=C(NCCc1ccccc1)c1c(F)cccc1F	3	1	14*	3.9*	0	12*	1
COc1ccc(NC(=O)CSc2nc(N)c3cc4c(nc3n2)CCCC4)cc1	-1	-1	18*	-1	-1	5	0
O=[N+]([O-])c1cccc(-c2ccc(C(=S)N3CCOCC3)o2)c1	5	3	18*	3	0	16*	1
C/C(=N\NC(=O)c1ccoc1C)c1ccccc1	5.6*	x	14*	3.9*	1	11*	1
Cc1ccc(NC(=O)CC(NC(=O)c2ccccc2Cl)c2ccccc2)nc1 (centres undefined)	-1	0	-2	0	-1	x	x
CC(C)(C)OC(=O)NCCCC[C@H](NC(=O)c1nc[nH]c1C(=O)NC(c1ccccc1)c1ccccc1)C(=O)OC(C)(C)C	-1	-1	0	0	-1	x	x
CCCC(C(=O)NCc1ccco1)N(Cc1ccco1)C(=O)CNS(=O)(=O)c1ccccc1 (centres undefined)	-1	1	0	0	0	x	x
CCC(=O)c1ccc(OCc2ccc(C(=O)OC)cc2)cc1	5	-2	16*	3	1	15*	1
